Screening data (PubChem)
This is a sample that favours compounds with a hit; in the whole collection about 18% have one here.
KAT2A inh = inhibitors of human GCN5L2 histone acetyltransferase; Q92830; GCN5L2 HAT assay, ThioGlo1 CoA-SH fluorescence; Potency, µM (titrated, usually from 58.9 µM), actives largely listed as inhibitors; 0.21% of 390,000 active
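Preincubate 20nM GCN5L2 with compound 15 min, RT → add 50uM ThioGlo1 + 75uM H3(1-25) + 70uM acetyl-CoA → read fluorescence 0 and 20 min. Primary qHTS; fluorescent artifacts likely.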
TDP1 cell noCPT = qHTS for Inhibitors of human tyrosyl-DNA phosphodiesterase 1 (TDP1): qHTS in cells in absence of CPT | DT40 Tdp1-/- hTDP1 cells, no CPT, ATP luminescence, 48 h | Potency, µM (series often up to 46.2 µM), most hits filed as inhibitors | 15% of 420,000 active | AID 686978, 2013; note: nearly all actives have a fitted effect of over 55% in size
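Growth kinetics read by CellTiter-Glo luminescence after ≥48 hr at 37 °C. Cells: DT40 Tdp1-/- stably carrying human TDP1, 400 per well, compound exposure in the absence of CPT (DMSO vehicle).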
TDP1 inh = TDP1 (human) enzyme inhibition; Q9NUW8; recombinant TDP1, AlphaScreen DNA substrate cleavage; Potency, µM (highest dose often 130 µM), hits mostly inhibitors; 0.28% of 350,000 active; note: nearly all actives have a fitted effect of over 40% in size
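Enzyme-compound mixtures sat 15 min at room temperature, followed by a 5 min reaction with 15 nM final substrate and 10 min with AlphaScreen beads. Recombinant human Tdp1 was used at 1 nM final.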
VDR inhibitor = inhibitors of human vitamin D receptor. VDR-SRC2-3 peptide fluorescence polarization, 2 h. Potency, µM, most hits filed as inhibitors. 0.93% of 400,000 active. AID 504847
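Compounds are added to VDR with labelled SRC2-3 coactivator peptide and held 2 h at room temperature. Inhibition of the VDR–peptide interaction is then read as a change in fluorescence polarization.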
PLK1 PBD block = PLK1 (human) polo-box domain binding inhibition; P53350; Plk1 PBD binding of FITC phosphopeptide, fluorescence polarization; Potency, µM, hits mostly inhibitors; 2.8% of 360,000 active; note: series mostly up to about 57 µM; nearly all actives have a fitted effect of over 65% in size
Target sequence (P53350 whole entry, looked up, the tested form may be a part): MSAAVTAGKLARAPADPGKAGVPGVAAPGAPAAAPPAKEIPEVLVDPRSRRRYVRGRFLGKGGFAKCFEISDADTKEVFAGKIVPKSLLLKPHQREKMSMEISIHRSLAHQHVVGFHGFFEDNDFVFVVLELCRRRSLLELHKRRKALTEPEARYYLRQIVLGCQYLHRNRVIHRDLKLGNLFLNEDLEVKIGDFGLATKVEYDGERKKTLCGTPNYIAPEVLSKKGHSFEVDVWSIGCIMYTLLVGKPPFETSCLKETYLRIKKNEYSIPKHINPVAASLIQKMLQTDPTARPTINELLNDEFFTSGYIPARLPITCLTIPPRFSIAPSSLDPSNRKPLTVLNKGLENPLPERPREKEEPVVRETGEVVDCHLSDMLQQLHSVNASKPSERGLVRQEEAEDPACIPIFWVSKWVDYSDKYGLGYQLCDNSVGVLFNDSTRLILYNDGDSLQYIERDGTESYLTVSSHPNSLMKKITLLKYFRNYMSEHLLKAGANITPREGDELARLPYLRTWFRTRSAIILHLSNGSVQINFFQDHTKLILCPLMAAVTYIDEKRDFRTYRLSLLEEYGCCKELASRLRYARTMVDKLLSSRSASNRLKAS
TDP1 cell CPT = growth inhibition of DT40 Tdp1-/-;hTDP1 cells with camptothecin (screen for TDP1 inhibitors). chicken DT40 Tdp1-/-;hTDP1 cells + 20 nM CPT, ATP luminescence, 48 h. Potency, µM (top dose mostly 46.2 µM), actives largely listed as inhibitors. 12% of 420,000 active. AID 686979; note: nearly all actives have a fitted effect of over 55% in size
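Chicken DT40 Tdp1-/- cells stably complemented with human TDP1 were seeded at 400 cells/well in medium containing 20 nM camptothecin, exposed to pin-transferred compounds, and grown at 37 °C for at least 48 hr. Viability was read as ATP luminescence.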
Each line names hits and unclear results; the compound was inactive in the other large screens. Calls come from the whole dose curve; as a rule, active = well fitted curve in the direction sought with a large enough effect; inconclusive = small, poorly fitted or top-dose-only effect, or another doubt; inactive = no such curve, though single readings can be large; an effect the other way counts as inactive or inconclusive.

CC(=O)c1c(C)[nH]c(C(=O)COc2ccc3ccc(=O)oc3c2)c1C	TDP1 cell noCPT inconclusive, TDP1 cell CPT inconclusive (no result: TDP1 inh)
CC(=O)Nc1cccc(-c2ccnc3c2CC(C)(C(=O)NCC2CC2)O3)c1 (stereo unspecified)	TDP1 cell noCPT 2.9µM, TDP1 cell CPT 4.1µM (no result: KAT2A inh, TDP1 inh, VDR inhibitor)
CCOC(=O)N1CCC(Nc2ncnc3c2cnn3-c2ccc(C)cc2C)CC1	TDP1 cell noCPT 8.2µM, TDP1 cell CPT 10µM
CN(Cc1ccc(Cl)cc1)C(=O)CCl	TDP1 cell noCPT 2.6µM, TDP1 cell CPT 2.3µM
COc1ccc(CN(C)C(=O)CCl)cc1	TDP1 cell noCPT 2.6µM, TDP1 cell CPT 2.3µM
Nc1ccc(S(=O)(=O)c2ccc(N3CCOCC3)c(N)c2)cc1	TDP1 cell noCPT 21µM (no result: KAT2A inh, TDP1 inh, VDR inhibitor)
CC(C)NC(=O)c1nn(C)c2ccccc12	none
CCOc1ccc2[nH]c(C)cc(=O)c2c1	TDP1 cell CPT inconclusive
Cc1ccc(-c2noc(-c3ccc(NCc4ccco4)c([N+](=O)[O-])c3)n2)cc1	none (no result: PLK1 PBD block)
Cc1ccc(OCCCC(=O)NNC(=O)c2ccccn2)cc1	TDP1 cell noCPT 5.8µM, TDP1 cell CPT 6.5µM
Cc1ccc(NC(=O)c2c(F)cccc2Cl)cc1NS(C)(=O)=O	none
Cc1cc(C)cc(OCC(=O)NNC(=O)c2ccccn2)c1	TDP1 cell noCPT 6.5µM, TDP1 cell CPT 9.2µM
Cc1cccc(C)c1NC(=O)C(NC(=O)CN1C(=O)c2ccccc2C1=O)c1ccccc1 (stereo unspecified)	none
COc1cc(/C=C(\C#N)C(=O)Nc2cccc(C(=O)O)c2)ccc1OCc1ccc(C)cc1	VDR inhibitor inconclusive, PLK1 PBD block inconclusive
COc1cc2oc(=O)cc(-c3ccc(-c4ccc(C#N)cc4)cc3)c2c(OC)c1OC	TDP1 cell noCPT 8.2µM, TDP1 cell CPT 7.3µM
O=c1[nH]c(CN2CCN(c3ccc(O)cc3)CC2)nc2scc(-c3ccc(Cl)cc3)c12	TDP1 cell noCPT 4.6µM, TDP1 cell CPT 3.7µM
CCc1ccc2[nH]c(=O)c(CN(Cc3ccc4c(c3)OCO4)C(=O)c3ccco3)cc2c1	TDP1 cell noCPT inconclusive, TDP1 cell CPT 23µM
Cc1cc([N+](=O)[O-])cc(/C=N\NC(=O)C2COc3ccccc3O2)c1O (stereo unspecified)	TDP1 cell noCPT 13µM, TDP1 cell CPT 16µM
COc1ccc(NC(=O)CSCC(=O)N(C)CC(=O)Nc2cccc3ccccc23)cc1	TDP1 cell noCPT inconclusive, TDP1 cell CPT inconclusive (no result: TDP1 inh)
Cc1cccc(N2C(=O)/C(=C\c3ccc(C(=O)O)cc3)c3ccccc3C2=O)c1	TDP1 cell noCPT inconclusive, VDR inhibitor inconclusive, PLK1 PBD block 6.7µM, TDP1 cell CPT 18µM
COc1cc(CC(=O)Nc2ccc3nc(C)sc3c2)cc(OC)c1OC	TDP1 cell noCPT inconclusive
O=C(c1ccc(F)cc1F)N1CCN(c2n[nH]c(=O)[nH]c2=O)CC1	none
O=C(NC1CCN(Cc2ccccc2)CC1)c1cccc(S(=O)(=O)Nc2ccc(SC(F)F)cc2)c1	TDP1 cell noCPT inconclusive, PLK1 PBD block inconclusive, TDP1 cell CPT 23.1µM
Cc1cccc(NC(=O)c2c(NC(=O)c3ccco3)sc3c2CCC(C)C3)c1 (stereo unspecified)	TDP1 cell noCPT inconclusive, TDP1 cell CPT inconclusive (no result: PLK1 PBD block)
CCOCCn1c(=O)c2c(nc3n2CC(C)CN3Cc2ccccc2)n(C)c1=O (stereo unspecified)	TDP1 cell noCPT inconclusive, PLK1 PBD block 30µM, TDP1 cell CPT inconclusive
CC(c1ccccn1)N(Cc1ccco1)C(=S)Nc1cccc(F)c1 (stereo unspecified)	none
CCCc1[nH]n(-c2nc3ccccc3s2)c(=O)c1C=NCC(C)C	TDP1 cell noCPT 23.1µM, TDP1 cell CPT inconclusive
O=C(N/N=C/c1ccc2c(c1)OCO2)C1COc2ccccc2O1 (stereo unspecified)	TDP1 cell noCPT 23µM, TDP1 cell CPT inconclusive
